A selection: hits, their analogues and other compounds. The true share with any hit is near 9.3%.
HCMV antiviral: inhibitors of human cytomegalovirus | AID 1259415 | 410,000 compounds, 4.5% hits | HFF cells, HCMV-luciferase reporter, 72 h; active compounds read low | activity change, negative = inhibition, % at 57.5 µM; in the data active means activity change below about -60%; inconclusive means no clear call, values can overlap the other calls; inactive means above about -39%
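Human foreskin fibroblasts infected with luciferase-reporter HCMV at MOI 1 PFU/cell, compounds at two doses. Luciferase measured 72 h post infection; normalized to buffer-only basal and Salinomycin (10uM) controls.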
Sm TGR block: inhibitors of Schistosoma mansoni thioredoxin glutathione reductase; Q962Y6; purified TGR, DTNB reduction, TNB absorbance 405 nm; Potency, µM (top dose mostly 114 µM), inactives show top-dose activity change, negative = inhibition, usual class: inhibitors; 360,000 compounds, 3% hits; AID 485364; further: potency means the concentration at half of the fitted maximal effect; nearly all actives have a fitted effect of over 60% in size
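Kinetic colorimetric format: TGR-catalysed, NADPH-driven DTNB reduction monitored via TNB absorbance. Enzyme dispensed at 20 nM; compound exposure 15 min at room temperature before reaction start.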
FMDV antiviral: foot and mouth disease virus antiviral activity; FMDV antiviral cell-based qHTS; Potency, µM (highest dose often 57.9 µM), for inactives: top-dose activity change, negative = inhibition, most hits filed as inhibitors; 410,000 compounds, 1.2% hits; calls by dose curve; tested in HEK293T cells; further: read-out not given here; potency means the concentration at half of the fitted maximal effect; nearly all actives have a fitted effect of over 45% in size
HCV inhibitor: inhibitors of hepatitis C virus infection. Huh7.5.1 HCVcc-Cre infection, luciferase reporter, 44 h. Potency, µM (titrated, usually from 41.8 µM), for the others: at the highest dose activity change, negative = inhibition, actives largely listed as inhibitors. 340,000 compounds, 3.4% hits; further: potency means the concentration at half of the fitted maximal effect
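Cells seeded at 1,000/well and cultured 4 h, then compounds added followed by HCVcc-Cre virus (~0.5 moi). After 44 h further culture, luciferase substrate was added, plates held 15 min at room temperature, and luminescence read for 15 sec.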
Vaccinia Venus: vaccinia inhibition (Venus reporter); Vaccinia virus Venus reporter expression, fluorescence; 330,000 compounds, 0.46% hits; Potency, µM (series often up to 36.5 µM), for the others: top-dose activity change, negative = inhibition, usual class: inhibitors; AID 720580; calls by dose curve; tested in A549 cells; further: potency means the concentration at half of the fitted maximal effect; nearly all actives have a fitted effect of over 30% in size
VACV mCherry inh: vaccinia inhibition (mCherry reporter). Vaccinia virus mCherry reporter infection, fluorescence. Potency, µM (series often up to 36.5 µM), without a hit: top-dose activity change, negative = inhibition, usual class: inhibitors. 310,000 compounds, 0.63% hits. AID 720579; calls by dose curve; tested in A549 cells; further: potency means the concentration at half of the fitted maximal effect; nearly all actives have a fitted effect of over 35% in size
The depositor's hits bear a star; i = inactive; ? = inconclusive; / = no result shown; [ ] = dose if it differs, or a comment. Unless noted, the call rests on the fitted dose curve; in most records, active means well fitted curve in the direction sought with a large enough effect; inconclusive means small, poorly fitted or top-dose-only effect, or another doubt; inactive means no such curve, though single readings can be large; an effect the other way counts as inactive or inconclusive. On the % scale 0 is the no-effect control and ±100 the full control effect.

SMILES	HCMV antiviral	Sm TGR block	FMDV antiviral	HCV inhibitor	Vaccinia Venus	VACV mCherry inh
Cc1cc(C)nc(SCC(=O)NCC2COc3ccccc3O2)n1 (centres undefined)	-2.0	-20.3%	-9.7%	13.1%	/	/
CC(C)(C)NC(=O)C(c1ccc(-c2ccccc2)cc1)N(C[C@H]1CC[C@@H]([C@@H]2CC[C@H](CO)O2)O1)C(=O)c1ccc(C(C)(C)C)cc1 (some centres undefined)	-100.7*	/	0.0%	?	?	-21.9%
CN1CCc2c(sc3c2C(=O)NC(c2ccco2)N3)C1 (centres undefined)	30.3	-11.5%	23.4%	-3.2%	/	/
COc1ccc(C2N(C(=O)c3ccccc3)CCN2C(=O)c2ccc(C)cc2)cc1 (centres undefined)	-7.6	3.0%	/	25.0%	-7.3%	i
CC(C)CCOc1ccc(C(=O)CCNC(C)C(=O)O)cc1 (centres undefined)	/	1µM*	/	11.4%	/	/
COc1ccc(CCNC(=O)COc2ccc(N(C)S(=O)(=O)c3ccc(C)cc3)cc2)cc1OC	-33.9	1.3%	-7.0%	?	6.0%	i
Nc1nc(CSc2nnnn2-c2ccccc2)nc(N2CCCc3ccccc32)n1	-17.8	-2.5%	28.2µM*	11.2µM*	-28.5%	?
Cc1cc(Nc2ccc(O)cc2)n2c(nc3ccccc32)c1C#N	-3.9	-6.9%	-5.9%	-20.2%	?	?
c1ccc(CCCCN2CCN=C2Nc2ccccc2)cc1	-22.3	-11.8%	-5.2%	-12.0%	-14.6%	-3.5%
COc1ccc(Nc2cc(C)c3ccccc3n2)cc1	57.2	8.5%	12.3%	?	-10.7%	-26.0%
CCOC(=O)c1ccccc1NC(=O)c1ccccc1N(C)S(C)(=O)=O	10.7	?	-25.6%	-12.5%	-13.3%	-22.8%
Cn1ncc(Cl)c1C(=O)N1CCN(c2ccccc2)CC1	-8.2	11.0%	-5.3%	19.4%	/	/
CC(C)C1OC2(C)OC(=N)C1(C#N)C(C#N)(C#N)C2c1ccccc1 (centres undefined)	?	?	-29.7%	43.0%	1.7%	-8.9%
O=C(CCS(=O)(=O)c1cccc2nonc12)N1CCCc2ccccc21	37.1	35.5µM*	6.6%	0.8%	/	/
COc1ccc(CNC(=O)CCc2c(C)nc3cc(-c4ccc(OC)cc4OC)nn3c2C)cc1	-7.0	-3.6%	1.9%	/	-9.6%	-10.7%
COc1ccc2[nH]c3nc(SCc4nnc(-c5ccccc5)o4)nnc3c2c1	-94.3*	0.8%	-13.3%	?	/	/
CCCOC1OC(=O)c2c1ccc(OC)c2OC (centres undefined)	20.6	-0.6%	10.6%	29.1%	-6.4%	i
COc1cccc(C2=CC(c3ccc(C)cc3)n3ncnc3N2)c1 (centres undefined)	/	17.8µM*	/	/	/	/
C=CCNc1nc(S(=O)Cc2ccc(C)cc2)nc2c1CCCC2 (centres undefined)	-98.3*	?	-23.3%	4.3%	/	/
COc1c2c(c(OC)c3ccccc13)[C@@]1(OC2)O[C@H](CCO)C[C@H](O)[C@H]1O	32.7	/	-10.3%	/	-7.7%	-6.9%
O=C(CCS(=O)(=O)c1ccccc1)Nc1ccc2c(c1)OCO2	87.7	20µM*	51.8%	19.0%	1.2%	2.3%
COc1ccc(N/C=C2\CCc3ccccc3C2=O)cc1	-18.2	39.8µM*	25.1µM*	-25.3%	/	/
COCc1cc(C)nc(NCCO)c1C#N	59.5	0.4%	-5.4%	7.7%	/	/
O=C(Nc1ccccc1C(F)(F)F)c1ccsc1	-29.3	-0.4%	3.8%	4.4%	/	/
CC#CCc1cc2ccccc2c(=O)o1	7.3	3.98µM*	-10.6%	8.7%	7.0%	16.4%
SMILES	HCMV antiviral	Sm TGR block	FMDV antiviral	HCV inhibitor	Vaccinia Venus	VACV mCherry inh
Cc1ccccc1-n1ncc2c([N+](=O)[O-])cc([N+](=O)[O-])cc21	-10.9	-25.9%	-18.2%	7.94µM*	-6.6%	-4.5%[1.46 µM]
C(=N\Nc1nc(Nc2ccccc2)nc(N2CCOCC2)n1)/c1c[nH]c2ccccc12	0.6	4.8%	3.2%	3.55µM*	/	/
CC1CC2=C(NC(=S)NC2c2ccccc2F)/C(=C/c2ccccc2F)C1 (centres undefined)	-30.1	?	-12.5%	?	-18.4%	-24.8%
COc1ccccc1NC(=O)COC(=O)c1c(C)nn(-c2ccccc2)c1C	-9.9	1.4%	7.7%	14.1µM*	/	/
CCN(CC)S(=O)(=O)c1ccc(OC)c(NC(=O)c2sc3ccccc3c2Cl)c1	-7.5	7.2%	9.5%	/	?	-25.7%
CCN(CC)S(=O)(=O)c1cc(NC(=O)Cc2ccc(S(=O)(=O)N3CCOCC3)s2)ccc1Cl	-99.4*	/	31.6µM*	10µM*	/	/
CCc1cccc(NC(=O)c2ccc(CNS(=O)(=O)c3ccc4c(c3)C(C)(C)C(=O)N4C)cc2)c1	?	1.2%	22.4µM*	/	-18.5%	-17.1%
Cc1ccccc1NC(=O)c1sc2nc3c(c(-c4ccco4)c2c1N)CCC3	-11.8	0.0%	-22.2%	3.98µM*	-10.2%	i
O=C(NCc1ccco1)/C(=C\c1cccs1)NC(=O)c1cccs1	-19.0	4.2%	22.3%	7.0%	4.2%	-5.5%
CCN(CC)c1ccc(/C=C(/C#N)c2nc3ccccc3[nH]2)c(OC(C)C)c1	-35.4	7.7%	33.3%	2µM*	/	/
O=C(CCN1CCCC1)Nc1ccc(Br)cc1	-5.5	-10.3%	-5.7%	?	3.4%	-7.7%
Cc1ccc(C(=O)N/C(=C/c2ccc(-c3cc(C(F)(F)F)ccc3Cl)o2)C(=O)NCc2cccnc2)cc1	-20.7	15.1%	-25.5%	?	?	?
CC(C)(C)c1ccc(C(=O)NCc2nnc(SCC(=O)NC3CCCC3)o2)cc1	26.5	4.2%	-24.7%	2.8%	-10.3%	-2.4%
CCOCCCNC(=O)c1ccc(-n2c(-c3ccccc3)cc3c2CCC(C)C3)cc1 (centres undefined)	-93.2*	0.6%	-23.9%	/	-15.4%	-19.1%
CC(C)c1ccc(C(C)NC(=S)NC2CCCCC2)cc1 (centres undefined)	-88.7*	7.1%	?	11.2µM*	/	/
O=[N+]([O-])c1cc(C(F)(F)F)ccc1N1CCN(S(=O)(=O)c2ccc3c(c2)CCCC3)CC1	-96.3*	1.7%	?	?	-12.2%	i
Cc1nn(C(=O)CCC(=O)NCc2cccc(F)c2)c2ccccc12	-31.2	-1.1%	-10.9%	0.0%	/	/
Cc1ccc(-n2nnnc2Sc2nc([N+](=O)[O-])nn2C)cc1	-9.1	-20.8%	?	0.8%	?	-29.2%
COc1cc(OC)c(OC)cc1CN(C)CC1CCCN(CCc2ccccc2F)C1 (centres undefined)	-2.5	-6.3%	0.0%	14.1µM*	/	/
O=C(CC1CC1)N1CC(=O)N2[C@H](CO)[C@@H](c3ccc(Br)cc3)[C@@H]2C1	5.3	/	/	/	/	/
O=C(CN1CCCCC1)N1CCN(S(=O)(=O)c2ccccc2)C1	-102.9*	9.2%	1.3%	-4.4%	2.1%	0.3%

Source: PubChem BioAssay (National Center for Advancing Translational Sciences (NCATS))
